Shiga inhibitor – A qHTS for Small Molecule Inhibitors of Shiga Toxin; Vero cells, Shiga toxin protein synthesis inhibition reporter; hit rate 9.2% among 290,000; AID 2315, 2010; inhibition, % at 38.7 µM; in the data active = inhibition mostly above about 28%, no sharp cut-off; inactive = mostly below about 43%; also: 0% is about no effect
CHX counter – Cycloheximide Counterscreen for Small Molecule Inhibitors of Shiga Toxin | cell reporter, cycloheximide protein synthesis inhibition counterscreen | max response, % | hit rate 12% among 300,000; in the data active = max response mostly above about 13%, no sharp cut-off; inactive = mostly below about 14%; also: read at 38.3 µM for the half of the compounds with a filed dose; 0% is about no effect
NS1 function inh – qHTS Assay for Inhibitors of Influenza NS1 Protein Function; hit rate 0.4% among 270,000; Potency, µM (doses to about 46.1 µM), without a hit: top-dose activity, positive = more growth; AID 2326, 2010; also: potency is read from the fitted curve at half-maximal effect; actives are rising curves; nearly all actives have a fitted effect of over 50% in size
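OD600 was taken as the measure of yeast growth restored by compound in an NS1-expressing S. cerevisiae strain. Cells had been washed out of glucose medium and diluted 1:100 into galactose -URA medium, pH 6.0.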
Pf growth 48h – Primary qHTS for delayed death inhibitors of the malarial parasite plastid, 48 hour incubation; AID 504832, 2011; hit rate 5.9% among 310,000; P. falciparum luciferase growth in erythrocytes, 48 h; Potency, µM (highest dose often 28.7 µM), without a hit: at the highest dose activity change, negative = inhibition, actives largely listed as inhibitors; active = well fitted inhibition curve with a large enough effect; inconclusive = small, poorly fitted or top-dose-only effect, or another doubt; inactive = no such curve, though single readings can be large or run the other way; also: potency is read from the fitted curve at half-maximal effect; % is scaled to controls: 0 for no effect and ±100 for the full control effect
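Cell-based growth assay: transgenic P. falciparum expressing firefly luciferase, cultured in red cells within RPMI 1640 containing 0.5% w/v Albumax, 24 mM bicarbonate and gentamycin. A drop in luciferase activity indicates inhibition.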
Pf growth 96h – Primary qHTS for delayed death inhibitors of the malarial parasite plastid, 96 hour incubation; P. falciparum luciferase reporter growth, 96 h; Potency, µM (doses to about 28.7 µM), inactives show top-dose activity change, negative = inhibition, usual class: inhibitors; hit rate 6.9% among 320,000; active = well fitted inhibition curve with a large enough effect; inconclusive = small, poorly fitted or top-dose-only effect, or another doubt; inactive = no such curve, though single readings can be large or run the other way; also: potency is read from the fitted curve at half-maximal effect; % is scaled to controls: 0 for no effect and ±100 for the full control effect
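96 h incubation, 37 C, 5% CO2, of luciferase-reporter P. falciparum-infected RBCs (2% hematocrit, 0.05% parasitemia final) with test compounds; endpoint luminescence.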
SARS PLpro yeast – qHTS of Yeast-based Assay for SARS-CoV PLP; S. cerevisiae expressing SARS-CoV PLpro, growth rescue; hit rate 0.19% among 330,000; Potency, µM (doses to about 32.9 µM), for inactives: top-dose activity, positive = growth rescue, usual class: activators; also: potency is read from the fitted curve at half-maximal effect; 0% is about no effect; nearly all actives have a fitted effect of over 55% in size
NS1 inh valid – Assay for Inhibitors of Influenza NS1 Protein Function: Hit Validation; shares compounds with NS1 function inh; influenza NS1 function cell assay, 15-point titration; activity change, negative = inhibition, % at 32.9 µM; 1,400 tested, under 10 active; AID 492980, 2010; also: 0% is about no effect
PR8 titer – Assay for Inhibitors of Influenza NS1 Protein Function: Influenza virus replication assay in MDCK cells infected with virus A/PR/8/34; shares compounds with NS1 function inh; MDCK infected influenza A/PR/8/34, virus titer TCID50; stronger effect = lower value; virus titer (log TCID50), log10 TCID50 at 5 µM; hit rate 30% among 95; call rule not given here
Numbers without * were called inactive; ? = inconclusive; / = no result given; ! = a repeat was not active. Hits are enriched below; roughly 21% of the tested compounds scored in any of these assays. Unless noted, calls follow the shape of the full dose curve.

SMILES | Shiga inhibitor | CHX counter | NS1 function inh | Pf growth 48h | Pf growth 96h | SARS PLpro yeast | NS1 inh valid | others
c1ccc(-c2ccccc2OCc2nnc3n2CCC3)cc1 | -9 | -1 | / | 37% | 42% | 2% | /
Cc1ccc(S(=O)(=O)N2CCN(C(=O)COC(=O)c3ccc([N+](=O)[O-])o3)CC2)c(C)c1 | / | / | / | ? | ? | -3% | /
O=C(C1CCCC1)N1CCC(CC2CC(c3cccc(Br)c3)=NO2)(C(=O)NCC2CCCCC2)CC1 (stereo not drawn) | -2 | -4 | 22µM* | ? | ? | 3% | -19
CCCN1CN(c2ccccc2)C(=S)N(c2ccccc2)C1 | 27 | 2 | 7% | -4% | -28% | -2% | /
CC(=O)Nc1ccc(/C=C(\C#N)S(=O)(=O)c2ccc(C)cc2)cc1 | / | / | / | / | / | -19% | /
Cc1c(OC(C)C(=O)N[C@H](C(=O)O)c2ccccc2)ccc2c3c(c(=O)oc12)CCCC3 (stereo partly drawn) | -6 | -2 | 10µM* | ? | ? | -3% | -5
COCCNC(=O)Cn1cnc2c(cnn2-c2ccc(C)cc2)c1=O | -2 | -3 | -3% | -1% | ? | 2% | /
CCN(CC)S(=O)(=O)c1cccc(NC(=O)C2SC(=Nc3ccc(C)cc3C)C(C(=O)NC(C)COC)=C2N)c1 (stereo not drawn) | 18 | 3 | 13µM* | / | 3.7µM* | 3% | 22
Cc1ccc(-n2c(SCC(=O)Nc3ccc4c5c(cccc35)CC4)nc(O)c(C)c2=O)cc1 | 7 | 4 | 7.9µM* | 10% | 15% | 3% | 38
Cc1cc2cc(CNC(=O)Nc3cccc(Cl)c3)ccc2n1C | 32 | 5 | ? | -9% | 2% | -5% | 16
CN(C(=O)c1cccc(NC(=O)c2cccs2)c1)c1ccccc1 | -18 | -3 | 22% | 19% | -6% | 3% | /
C=CCNC(=S)NC(CC(=O)OC)c1ccc2c(c1)OCO2 (stereo not drawn) | -6 | -2 | 4% | 3% | 17% | -1% | /
CC(=O)N/C(=N/c1nc(C)cc(C)n1)Nc1ccc(C)cc1Cl | -5 | 3 | -1% | 8% | 10% | 4% | /
N#Cc1ccccc1NC(=O)COC(=O)c1ccc2c(c1)OCO2 | / | / | / | 7% | 14% | -11% | /
CCCC(C)C(=O)Nc1nc(C)c(-c2csc(Nc3ccc(Cl)cc3)n2)s1 (stereo not drawn) | 7 | 1 | 4.5µM* | ? | ? | -4% | -10
O=C(CCc1nc2ccccc2c(=O)[nH]1)Nc1cccc(S(=O)(=O)N2CCOCC2)c1 | / | / | / | ? | ? | -4% | /
Cc1cc2cc(CN3C(=O)c4ccccc4C3=O)ccc2[nH]1 | -3 | -3 | ? | -1% | ? | 29% | 21
Cc1cccc(NC(=O)NCc2ccc3c(c2)cc(C)n3C)c1 | 18 | 12 | 11µM* | ? | 10µM* | -15% | 13
COc1ccc(Nc2nnc(SCC(=O)c3cc(C)n(CC4CCCO4)c3C)s2)cc1 (stereo not drawn) | 112* | 43* | ? | 5.9µM* | / | -1% | 3
CCOc1ccc2[nH]c(C)c(CN3CCOCC3)c(=O)c2c1 | 18 | -3 | 6% | -6% | 86% | 0% | /
O=C(CCc1nc2ccccc2c(=O)[nH]1)NNC(=O)COc1ccccc1Cl | / | / | / | 13% | 16% | 1% | /
COc1ccc(NC(=O)CSCC(=O)NC2(C)CCS(=O)(=O)C2)cc1 (stereo not drawn) | -12 | -4 | -12% | 0% | -3% | 1% | /
COc1ccc(COc2cc(-c3cccc(OC)c3)nc3ccc(NC(=O)c4ccc(N(C)C)cc4)cc23)cc1 | -5 | 1 | 10µM* | 2.3µM* | 2.9µM* | 6% | ?
Cc1cc(C)c(S(=O)(=O)N2CCCCCC2)cc1Br | -9 | -2 | -36% | -28% | 13% | -1% | /
CCCn1c(SCC(=O)Nc2sc(C)c(C)c2C#N)nnc1C(C)C | -18 | 8 | 8.9µM* | ? | 6% | 3% | -20
SMILES | Shiga inhibitor | CHX counter | NS1 function inh | Pf growth 48h | Pf growth 96h | SARS PLpro yeast | NS1 inh valid | others
Cc1nc(CS(=O)(=O)c2ccccn2)sc1C(=O)NNC(=O)c1ccc(Cl)cc1 | 13 | -2 | -2% | -3% | 23% | 2% | /
O=C(/C=C1\NC2(CCCC2)Cc2ccccc21)C(=O)N/N=C/c1ccc(O)c(O)c1 | -38 | 12 | 18µM* | ? | ? | -20% | -17
Cc1cccc(NC(=O)c2ccc([N+](=O)[O-])cc2Cl)n1 | -8 | 7 | -5% | 36% | ? | -10% | /
COc1cccc(-n2c(=O)c3cc(OC)c(OC)cc3n(CC(=O)Nc3cc(C)[nH]n3)c2=O)c1 | -13 | 0 | 0% | 22% | ? | 13% | /
COc1cc(/C=C\C(=O)NCc2ccc3[nH]c(C)cc3c2)cc(OC)c1OC | -2 | -2 | 1.3µM* | 12µM* | 13µM* | 9% | 21
CC(C)[C@H](NC(=O)c1ccco1)C(=O)OCC(=O)N1CC(=O)Nc2ccccc21 | 20 | -1 | / | 23% | 2% | -5% | /
CN(C)c1ccc(C(CNC(=O)c2ccccc2)c2c[nH]c3ccccc23)cc1 (stereo not drawn) | 36 | -4 | 13µM* | ? | ? | 2% | ?
O=C(c1cc(COc2ccc(F)cc2Cl)on1)N1CCc2ccccc2C1 | -6 | 1 | -5% | 6% | 17% | 0% | /
CCOC(=O)c1ccc(NC(=O)NCc2cccnc2)cc1 | 15 | 13 | 1% | 1% | ? | -5% | /
O=C(Cn1nc(-c2nn(CC(=O)c3ccccc3)c3[n+]2CCCCC3)[n+]2c1CCCCC2)c1ccccc1 | 3 | -1 | -3% | ? | -23% | 0% | /
Cc1c(NC(=O)C23CC4CC(CC(Br)(C4)C2)C3)c(=O)n(-c2ccccc2)n1C | -13 | -2 | 7% | 11% | 17% | -1% | /
COc1ccc(-n2c(SCC(=O)N3CCCCC3)nc(O)cc2=O)cc1 | 13 | 4 | 11µM* | ? | -2% | 0% | ? | PR8 titer=8.5
COc1ccc(COc2cc(-c3cccc(OC)c3)nc3ccc(N)cc23)cc1 | 61*! | 37*! | 4.5µM* | 15µM* | 5.9µM* | 3% | -4
Cc1c(NC(=O)c2ccc(N3CCCC3)c([N+](=O)[O-])c2)cccc1-c1nc2ccccc2s1 | 20 | 5 | 2µM* | 10µM* | ? | 6% | 11

Screens from PubChem BioAssay.
